Source: the supplement of paper PMC11172423

These compounds were tested on Madurella mycetomatis MM55 (assay: growth relative to untreated control; higher = less inhibition, active = 20 or less). Conditions: 25 µM.
Method: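 Hyphal fragments of M. mycetomatis MM55 or F. senegalensis CBS197.79 in RPMI 1640/MOPS were exposed to each MMV COVID Box or Global Health Priority Box compound at 100 or 25 µM for 7 days at 37 °C. Viability was read with MTS (490 nm, M. mycetomatis) or resazurin (600 nm, F. senegalensis), background-corrected with a medium-only control and expressed as % growth relative to the untreated growth control. Inhibition of more than 80% was taken as growth inhibition.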

| Structure (SMILES) | growth |
| --- | --- |
| CC(C)Nc1cccnc1N1CCN(C(=O)c2cc3cc(NS(C)(=O)=O)ccc3[nH]2)CC1 | 104% (inactive) |
| CC[C@@H]([C@H](C)O)n1ncn(-c2ccc(N3CCN(c4ccc(OC[C@@H]5CO[C@@](Cn6cncn6)(c6ccc(F)cc6F)C5)cc4)CC3)cc2)c1=O | 6.56% (active) |
| OB(O)O | 98.7% (inactive) |
| CC(=O)Nc1ccc(NC(=O)c2cc(-c3ccc(C)cc3O)n[nH]2)cc1 | 85.3% (inactive) |
| CNC(=O)c1cc(Oc2ccc(NC(=O)Nc3ccc(Cl)c(C(F)(F)F)c3)cc2)ccn1 | 45.7% (inactive) |
| Cc1ccc(NC(=O)c2ccc(CN3CCN(C)CC3)cc2)cc1Nc1nccc(-c2cccnc2)n1 | 86% (inactive) |
| Cc1cnc2nc(NC3COc4ccccc43)nc(NC(C3CC3)C3CC3)c2c1 (stereo not given) | 7.72% (active) |
| Cc1nn(C2CCS(=O)(=O)C2)c(C)c1C1Nc2ccccc2C(=O)N1Cc1ccc2c(c1)OCO2 (stereo not given) | 82.2% (inactive) |
| FC(F)(F)c1ccnc(Nc2cn3cc(-c4ccc(N5CCOCC5)nc4)ccc3n2)n1 | 73.7% (inactive) |
| CCN1C(=O)N(CCC(C)C)C2(CCN(Cc3cc(O)cc(Cl)c3)CC2)C1=O | 99.4% (inactive) |
| Cc1ccc(C(=O)Nc2ccc(CN3CCN(C)CC3)c(C(F)(F)F)c2)cc1C#Cc1cnc2cccnn12 | 16.4% (active) |
| NC(=O)C(c1ccccc1)(c1ccccc1)[C@@H]1CCN(CCc2ccc3c(c2)CCO3)C1 | 106% (inactive) |
| CC(C)N1CCN(c2ccc(OC[C@H]3CO[C@](Cn4cncn4)(c4ccc(Cl)cc4Cl)O3)cc2)CC1 | 3.57% (active) |
| N#Cc1ccc(-c2n[nH]c3ccc(-c4n[nH]c(CC(F)(F)F)n4)cc23)cc1 | 109% (inactive) |
| CC(N)CCn1c(Nc2cc(Cl)cc(C(F)(F)F)c2)nc2cnc(NC(C)(C)C)nc21 (stereo not given) | 6.25% (active) |
| FC(F)(F)c1cc(Cl)cc(Nc2nc3cnc(NC4CCOCC4)nc3n2C2CCNCC2)c1 | 111% (inactive) |
| COc1ccc(-n2nc(C)c3c2NC(=O)CC3c2ccccc2OCc2ccc(F)cc2)cc1 (stereo not given) | 41.5% (inactive) |
| FC(F)(F)c1cc(Nc2nc3cnc(NCC4CC4)nc3n2C2CCNCC2)cc(C(F)(F)F)c1 | 34.1% (inactive) |
| CS(=O)(=O)c1ccc(-c2cnn3c2NC(c2cccc(S(=O)(=O)C4CC4)c2)CC3)cc1 (stereo not given) | 97.1% (inactive) |
| CN(C)CCCN1c2ccccc2CCc2ccc(Cl)cc21 | 38.1% (inactive) |

Same assay, conditions: 100 µM

| Structure (SMILES) | growth |
| --- | --- |
| CC(C)Nc1cccnc1N1CCN(C(=O)c2cc3cc(NS(C)(=O)=O)ccc3[nH]2)CC1 | 96.3% (inactive) |
| CC[C@@H]([C@H](C)O)n1ncn(-c2ccc(N3CCN(c4ccc(OC[C@@H]5CO[C@@](Cn6cncn6)(c6ccc(F)cc6F)C5)cc4)CC3)cc2)c1=O | 9.91% (active) |
| OB(O)O | 163% (inactive) |
| CC(=O)Nc1ccc(NC(=O)c2cc(-c3ccc(C)cc3O)n[nH]2)cc1 | 82.5% (inactive) |
| CNC(=O)c1cc(Oc2ccc(NC(=O)Nc3ccc(Cl)c(C(F)(F)F)c3)cc2)ccn1 | 35.1% (inactive) |
| Cc1ccc(NC(=O)c2ccc(CN3CCN(C)CC3)cc2)cc1Nc1nccc(-c2cccnc2)n1 | 70.7% (inactive) |
| Cc1cnc2nc(NC3COc4ccccc43)nc(NC(C3CC3)C3CC3)c2c1 (stereo not given) | 8.15% (active) |
| Cc1nn(C2CCS(=O)(=O)C2)c(C)c1C1Nc2ccccc2C(=O)N1Cc1ccc2c(c1)OCO2 (stereo not given) | 91.4% (inactive) |
| FC(F)(F)c1ccnc(Nc2cn3cc(-c4ccc(N5CCOCC5)nc4)ccc3n2)n1 | 132% (inactive) |
| CCN1C(=O)N(CCC(C)C)C2(CCN(Cc3cc(O)cc(Cl)c3)CC2)C1=O | 104% (inactive) |
| Cc1ccc(C(=O)Nc2ccc(CN3CCN(C)CC3)c(C(F)(F)F)c2)cc1C#Cc1cnc2cccnn12 | 10.5% (active) |
| NC(=O)C(c1ccccc1)(c1ccccc1)[C@@H]1CCN(CCc2ccc3c(c2)CCO3)C1 | 79.1% (inactive) |
| CC(C)N1CCN(c2ccc(OC[C@H]3CO[C@](Cn4cncn4)(c4ccc(Cl)cc4Cl)O3)cc2)CC1 | 2.95% (active) |
| N#Cc1ccc(-c2n[nH]c3ccc(-c4n[nH]c(CC(F)(F)F)n4)cc23)cc1 | 114% (inactive) |
| CC(N)CCn1c(Nc2cc(Cl)cc(C(F)(F)F)c2)nc2cnc(NC(C)(C)C)nc21 (stereo not given) | 5.86% (active) |
| FC(F)(F)c1cc(Cl)cc(Nc2nc3cnc(NC4CCOCC4)nc3n2C2CCNCC2)c1 | 5.14% (active) |
| COc1ccc(-n2nc(C)c3c2NC(=O)CC3c2ccccc2OCc2ccc(F)cc2)cc1 (stereo not given) | 52.4% (inactive) |
| FC(F)(F)c1cc(Nc2nc3cnc(NCC4CC4)nc3n2C2CCNCC2)cc(C(F)(F)F)c1 | 5.31% (active) |
| CS(=O)(=O)c1ccc(-c2cnn3c2NC(c2cccc(S(=O)(=O)C4CC4)c2)CC3)cc1 (stereo not given) | 82.5% (inactive) |
| CN(C)CCCN1c2ccccc2CCc2ccc(Cl)cc21 | 3.39% (active) |
